# Reference: PubChem BioAssay (NCATS)
# Records with an inconclusive call do not appear. Where a call stands in place of a potency, no number is given. Active and inactive are the calls of the source. Unless noted, the call rests on the fitted dose curve; in most records, active means well fitted curve in the direction sought with a large enough effect; inconclusive means small, poorly fitted or top-dose-only effect, or another doubt; inactive means no such curve, though single readings can be large; an effect the other way counts as inactive or inconclusive.
# Experiments:
# [1] = qHTS assay to identify small molecule inhibitors of chordoma cells - UCH-2 (AID 1259356)
# [2] = P-glycoprotein substrates identified in KB-8-5-11 adenocarcinoma cell line, qHTS therapeutic library screen (AID 1346987); further: nearly all actives have a fitted effect of over 65% in size; further: potency means the concentration at half of the fitted maximal effect
# How it was run: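 P-gp-mediated resistance screen: KB-8-5-11 cells treated 72 h with compounds in dose-response. CellTiter-Glo viability.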
# [3] = target: Atrial natriuretic peptide receptor 1 (Homo sapiens) (UniProt P16066); experiment: Natriuretic polypeptide receptor (hNpr1) antagonism - Pilot screen (AID 1347049; calls by dose curve;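 further: agonist-evoked cGMP luminescence read 20 min after hNppA addition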)
# Sequence of Atrial natriuretic peptide receptor 1 (Homo sapiens) (P16066 whole entry, looked up): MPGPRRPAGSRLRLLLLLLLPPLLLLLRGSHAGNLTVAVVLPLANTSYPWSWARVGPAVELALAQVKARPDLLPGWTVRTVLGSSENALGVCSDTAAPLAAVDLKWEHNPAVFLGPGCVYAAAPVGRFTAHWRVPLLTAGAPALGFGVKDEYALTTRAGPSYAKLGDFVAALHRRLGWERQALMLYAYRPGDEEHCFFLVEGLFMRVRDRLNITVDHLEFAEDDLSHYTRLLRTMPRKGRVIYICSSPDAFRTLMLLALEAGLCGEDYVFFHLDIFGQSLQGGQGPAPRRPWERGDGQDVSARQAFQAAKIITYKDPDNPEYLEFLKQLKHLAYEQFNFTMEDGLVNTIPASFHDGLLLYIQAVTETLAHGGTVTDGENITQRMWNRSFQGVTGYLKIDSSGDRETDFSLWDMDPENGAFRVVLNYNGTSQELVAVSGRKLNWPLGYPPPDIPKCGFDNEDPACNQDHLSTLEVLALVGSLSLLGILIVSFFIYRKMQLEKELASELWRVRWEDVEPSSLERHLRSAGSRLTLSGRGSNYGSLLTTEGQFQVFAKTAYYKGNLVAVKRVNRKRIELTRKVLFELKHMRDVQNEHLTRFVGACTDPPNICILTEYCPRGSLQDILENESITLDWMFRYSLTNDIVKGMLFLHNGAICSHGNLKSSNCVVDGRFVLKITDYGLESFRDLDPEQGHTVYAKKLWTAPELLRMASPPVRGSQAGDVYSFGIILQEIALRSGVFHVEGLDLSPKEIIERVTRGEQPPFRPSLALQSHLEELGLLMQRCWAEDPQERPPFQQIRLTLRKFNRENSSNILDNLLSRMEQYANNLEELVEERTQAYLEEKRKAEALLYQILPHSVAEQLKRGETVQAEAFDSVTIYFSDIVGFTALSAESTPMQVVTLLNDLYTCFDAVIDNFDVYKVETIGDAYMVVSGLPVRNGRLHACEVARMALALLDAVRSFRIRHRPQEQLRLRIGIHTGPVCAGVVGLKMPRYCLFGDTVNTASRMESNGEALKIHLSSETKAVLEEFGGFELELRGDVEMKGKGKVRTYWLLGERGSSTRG
# How it was run: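 HEK293 cells expressing hNpr1 and GloSensor cGMP luciferase, 1500/well, loaded with 2% GloSensor reagent 2 h, compound 30 min at room temperature; luminescence read before and 20 min after 0.1 nM hNppA stimulation.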
# [4] = Natriuretic polypeptide receptor (hNpr1) antagonism - Pilot counterscreen GloSensor control cell line (AID 1347045; calls by dose curve)
# How it was run: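 This counterscreen uses HEK293 cells expressing the GIP/pGS-40F cGMP biosensor. Compound-treated cells are challenged with 50 uM sodium nitroprusside, and the luciferase signal is compared before and after stimulation.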
# [5] = P-glycoprotein substrates identified in KB-3-1 adenocarcinoma cell line, qHTS therapeutic library screen (AID 1346986); conditions: KB-3-1 parental cells viability, CellTiter-Glo, 72 h; at 44.5 µM (top of the series) unless noted; further: nearly all actives have a fitted effect of over 60% in size
# How it was run: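 Compounds were tested in dose-response against KB-3-1 and KB-8-5-11 cells at 37 degree C for 72 h, and viability was measured by luminescence. AC50 values came from curve fitting with class-based activity calls.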
smiles,measurement,setting,value
O=C(O)CN1C(=O)c2cccc3cccc(c23)C1=O,outcome,[1],inactive
same,Potency,[2],inactive
CCC(=O)c1ccc(O)cc1,outcome,[1],inactive
same,Potency,[2],inactive
COc1ccc(S(=O)(=O)Nc2nnc(CC(C)C)s2)cc1,outcome,[1],inactive
same,Potency,[2],inactive
O=S(=O)(O)NC1CCCCC1,outcome,[1],inactive
same,Potency,[2],inactive
CN1CCCCC1CCN1c2ccccc2Sc2ccc(S(C)=O)cc21 (stereo not given),outcome,[1],inactive
same,Potency,[2],inactive
CC1(C)CO[C@@H](CC(=O)O)CN1,outcome,[1],inactive
same,Potency,[2],inactive
CC[N+](CC)(CC)CCOc1ccc(/C=C/c2ccccc2)cc1,outcome,[1],inactive
same,Potency,[2],inactive
CN(N=O)C(=O)N[C@@H]1[C@@H](O)[C@H](O)[C@@H](CO)O[C@@H]1O,outcome,[1],inactive
same,Potency,[2],inactive
CC1(C)Oc2ccc(C#N)cc2[C@@H](N2CCCC2=O)[C@@H]1O,outcome,[1],inactive
same,Potency,[2],inactive
Cc1cc2c(cc1S(N)(=O)=O)S(=O)(=O)CCC2,outcome,[1],inactive
same,Potency,[2],inactive
CCCCOC(=O)c1ccc(O)cc1,outcome,[1],inactive
same,Potency,[2],inactive
O=C1O[C@H](CO)[C@@H](O)[C@H](O)[C@H]1O,outcome,[1],inactive
same,Potency,[2],inactive
C[C@H](N)[C@H](O)c1cccc(O)c1,outcome,[1],inactive
same,Potency,[2],inactive
Nc1ccc(S(=O)(=O)NC(=O)c2ccccc2)cc1,outcome,[1],inactive
same,Potency,[2],inactive
CN1[C@@H]2CC[C@H]1CC(OC(=O)C(O)c1ccccc1)C2 (stereo not given in full),outcome,[1],inactive
same,Potency,[2],inactive
O=c1[nH]c(=O)c2[nH]c(=O)[nH]c2[nH]1,outcome,[1],inactive
same,Potency,[2],inactive
CC(=O)CCC(=O)O,outcome,[1],inactive
same,Potency,[2],inactive
CCOC(=O)c1ccc(O)cc1,outcome,[1],inactive
same,Potency,[2],inactive
O=C(O)COc1nn(Cc2ccccc2)c2ccccc12,outcome,[1],inactive
same,Potency,[2],inactive
Oc1ccc(C(O)CNCCCCCCNCC(O)c2ccc(O)c(O)c2)cc1O (stereo not given),outcome,[1],inactive
same,Potency,[2],inactive
Cc1ncc([N+](=O)[O-])n1CC(O)CCl (stereo not given),outcome,[1],inactive
same,Potency,[2],inactive
OCC(CO)N[C@H]1C[C@](O)(CO)[C@@H](O)[C@H](O)[C@H]1O,outcome,[1],inactive
same,Potency,[2],inactive
COc1cc(C)c(Cc2cnc(N)nc2N)cc1OC,outcome,[1],inactive
same,Potency,[2],inactive
CC(O)COc1ccccc1 (stereo not given),outcome,[1],inactive
same,Potency,[2],inactive
N[C@@H](CSSC[C@H](N)C(=O)O)C(=O)O,outcome,[1],inactive
same,Potency,[2],inactive
CN(C)CCN(Cc1ccccc1)c1ccccn1,outcome,[1],inactive
same,Potency,[2],inactive
CN(C)CCCO[C@@H]1[C@H]2OC(C)(C)O[C@H]2O[C@@H]1C(O)CO (stereo not given in full),outcome,[1],inactive
same,Potency,[2],inactive
C[C@H]1O[C@H](O[C@H]2[C@H](O)[C@@H](O)[C@@H](O[C@H]3[C@H](O)[C@@H](O)[C@H](O)O[C@@H]3CO)O[C@@H]2CO)[C@H](O)[C@@H](O)[C@@H]1N[C@H]1C=C(CO)[C@@H](O)[C@H](O)[C@H]1O,outcome,[1],inactive
same,Potency,[2],inactive
COc1ccc2cc1Oc1cc3c(cc1OC)CC[N+](C)(C)[C@H]3Cc1ccc(cc1)Oc1c(OC)c(OC)cc3c1[C@@H](C2)[N+](C)(C)CC3,outcome,[1],inactive
same,Potency,[2],inactive
Cc1cccc(C)c1NC(=O)CN(CC(=O)O)CC(=O)O,outcome,[1],inactive
same,Potency,[2],inactive
O=S(=O)(O)c1cc(I)c(O)c2ncccc12,outcome,[1],inactive
same,Potency,[2],inactive
O=C1NS(=O)(=O)c2ccccc21,outcome,[1],inactive
same,Potency,[2],inactive
C[C@@H]1CC[C@@]2(OC1)O[C@H]1C[C@H]3[C@@H]4CC[C@H]5C[C@@H](O)CC[C@]5(C)[C@H]4CC(=O)[C@]3(C)[C@H]1[C@@H]2C,outcome,[1],inactive
same,Potency,[2],inactive
NCC(=O)CCC(=O)O,outcome,[1],inactive
same,Potency,[2],inactive
CC(CN1c2ccccc2Sc2ccccc21)N(C)C (stereo not given),outcome,[1],inactive
same,outcome,[3],inactive
O=C(O)c1ccccn1,Potency,[2],inactive
OCCN1CCN(CCCN2c3ccccc3Sc3ccc(Cl)cc32)CC1,outcome,[1],inactive
same,outcome,[3],inactive
OCc1cc(C(O)CNCCCCCCOCCCCc2ccccc2)ccc1O (stereo not given),outcome,[1],inactive
same,Potency,[2],inactive
same,outcome,[4],inactive
same,outcome,[3],inactive
COc1ccc2cc1Oc1ccc(cc1)C[C@H]1c3c(cc4c(c3Oc3cc5c(cc3OC)CCN(C)[C@@H]5C2)OCO4)CCN1C,Potency,[2],20.6 µM (active)
C[C@@H]1CN(c2c(F)c(F)c3c(=O)c(C(=O)O)cn(C4CC4)c3c2F)C[C@H](C)N1,outcome,[5],inactive [at 9.29 µM]
same,Potency,[2],inactive
NC(=O)NC(=O)Cc1ccccc1,Potency,[2],inactive
CCN(CC)C(C)CN1c2ccccc2Sc2ccccc21 (stereo not given),outcome,[1],inactive
same,outcome,[4],inactive
same,outcome,[3],inactive
O=C1N=C(O)CN1/N=C/c1ccc(-c2ccc([N+](=O)[O-])cc2)o1,outcome,[1],inactive
same,Potency,[2],inactive
same,outcome,[4],inactive
same,outcome,[3],inactive
Cc1ccc(C(C)C)cc2c(C)ccc1-2,outcome,[1],inactive
same,Potency,[2],inactive
NC(=O)c1ncn([C@@H]2O[C@H](CO)[C@@H](O)[C@H]2O)n1,outcome,[1],inactive
same,outcome,[3],inactive
C[C@@H]1CCN(C(=O)[C@H](CCCN=C(N)N)NS(=O)(=O)c2cccc3c2NC[C@H](C)C3)[C@@H](C(=O)O)C1,Potency,[2],inactive
CC/C=C(\C(=O)N[C@@H]1C(=O)N2C(C(=O)OCOC(=O)C(C)(C)C)=C(COC(N)=O)CS[C@H]12)c1csc(N)n1,Potency,[2],inactive
O=C(O)CC(O)C(=O)O (stereo not given),Potency,[2],inactive
CC(C)c1c(C(=O)Nc2ccccc2)c(-c2ccccc2)c(-c2ccc(F)cc2)n1CC[C@@H](O)C[C@@H](O)CC(=O)O,Potency,[2],inactive
Nc1ncnc2c1ncn2[C@@H]1O[C@H](CO)[C@@H](O)[C@H]1O,outcome,[1],inactive
same,Potency,[2],inactive
same,outcome,[4],inactive
same,outcome,[3],inactive
